Counter-ions that a name gives are not always drawn.

This experiment has as its system Danio rerio larvae (5 dpf). Description: 1-h baseline activity (% time moving, periods 1-6) minus DMSO control (percentage points); higher = more locomotor activity than DMSO larvae. To be noted: 10 µM; exposure time: 3 h pre-incubation + 3 h imaging. The protocol:
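Wild-type 5 dpf zebrafish larvae (n=48 per drug, 96-well plates, 28.5 °C) were exposed to Tocris FDA-approved library compounds at 10 µM (0.1% DMSO) for 3 h before and 3 h during imaging. Images were taken every 6 s during visual (moving coloured lines) and acoustic stimuli, and larvae were tracked with the DeepLabCut-based Z-LaP Tracker. Each behavioural measure is the treated-group mean minus the DMSO vehicle control mean (n=844), in percentage points. This mapping covers compounds with 4-character plate codes.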
Consider `CC1CNc2c(cccc2S(=O)(=O)N[C@@H](CCCNC(=N)N)C(=O)N2CC[C@@H](C)C[C@@H]2C(=O)O)C1` (stereo not given in full) [Argatroban], for which the 1-h baseline activity was 3.52.
The result for `O=c1[nH]c(=O)n([C@H]2C[C@H](O)[C@@H](CO)O2)cc1C(F)(F)F` [Trifluorothymidine] reads 0.518.
With `COc1ccc(C[C@@H](C)NC[C@H](O)c2ccc(O)c(NC=O)c2)cc1` [Arformoterol tartrate], the 1-h baseline activity was determined as 41.7.
In the case of `CO[C@H]1/C=C/O[C@@]2(C)Oc3c(C)c(O)c4c(O)c(c5c(nc6cc(C)ccn65)c4c3C2=O)NC(=O)/C(C)=C\C=C\[C@H](C)[C@H](O)[C@@H](C)[C@@H](O)[C@@H](C)[C@H](OC(C)=O)[C@@H]1C` [Rifaximin], the 1-h baseline activity was -1.58.
Regarding `OCCN(CCO)c1nc(N2CCCCC2)c2nc(N(CCO)CCO)nc(N3CCCCC3)c2n1` [Dipyridamole], the 1-h baseline activity is -3.7.
For `CCOC(=O)c1ncn2c1CN(C)C(=O)c1cc(F)ccc1-2` [Flumazenil], the 1-h baseline activity was found to be 1.03.
With `Cc1ccsc1C(=CCCN1CCC[C@@H](C(=O)O)C1)c1sccc1C` [Tiagabine hydrochloride], the 1-h baseline activity came out at 7.89.
With `CCOc1nc2cccc(C(=O)O)c2n1Cc1ccc(-c2ccccc2-c2noc(=O)[nH]2)cc1` [Azilsartan] the figure was 1.25.
Regarding `CC#C[C@]1(O)CC[C@H]2[C@@H]3CCC4=CC(=O)CCC4=C3[C@@H](c3ccc(N(C)C)cc3)C[C@@]21C` [Mifepristone], the 1-h baseline activity was -3.83.
With `CCOC(=O)C1=C(COCCN)NC(C)=C(C(=O)OC)C1c1ccccc1Cl` (stereo not given) [Amlodipine besylate] the figure was 0.364.
With `C=C1[C@H](CO)[C@@H](O)C[C@@H]1n1cnc2c(=O)[nH]c(N)nc21` [Entecavir] the figure was -2.24.
Regarding `C[C@H]1C[C@@H]2[C@H]([C@@H](O)C[C@@]3(C)[C@H]2CC[C@]3(O)C(=O)CO)[C@@]2(C)C=CC(=O)C=C12` [Methylprednisolone], the 1-h baseline activity was -0.716.
Take `Nc1nc2c(ncn2COCCO)c(=O)[nH]1` [Acyclovir]: the 1-h baseline activity was -2.63.
The result for `Brc1c(NC2=NCCN2)ccc2nccnc12` reads -17.8; that for `CC(C)N(CCCCOCC(=O)NS(C)(=O)=O)c1cnc(-c2ccccc2)c(-c2ccccc2)n1` [Selexipag], 1.65.
In the case of `C[C@]12CC[C@@H]3c4ccc(O)cc4C[C@@H](CCCCCCCCC[S+]([O-])CCCC(F)(F)C(F)(F)F)[C@H]3[C@@H]1CC[C@@H]2O` (stereo not given in full), the 1-h baseline activity came out at 8.32.
`CC(C)n1c(/C=C/C(O)CC(O)CC(=O)O)c(-c2ccc(F)cc2)c2ccccc21` (stereo not given) [Fluvastatin sodium]: the 1-h baseline activity is -0.765.
As for `CC(C)c1ccc2oc3nc(N)c(C(=O)O)cc3c(=O)c2c1` [Amlexanox], the 1-h baseline activity was found to be 5.8.
On to `Nc1cc(N2CCCCC2)nc(N)[n+]1[O-]` [Minoxidil], for which the 1-h baseline activity is 1.13.
As to `COc1cc2nc(N3CCN(C(=O)c4ccco4)CC3)nc(N)c2cc1OC` [Prazosin hydrochloride], the 1-h baseline activity is -4.14.
In the case of `O=C(c1ccc(OCCN2CCCCC2)cc1)c1c(-c2ccc(O)cc2)sc2cc(O)ccc12` [Raloxifene hydrochloride], the 1-h baseline activity is -7.31.
The result for `COc1ccc(Cl)cc1C(=O)NCCc1ccc(S(=O)(=O)NC(=O)NC2CCCCC2)cc1` [Glibenclamide] reads -0.0251; that for `CC(=O)Oc1ccccc1C(=O)O` [Aspirin], -0.776; that for `CC(=O)O[C@]1(C(C)=O)CC[C@H]2[C@@H]3C=C(C)C4=CC(=O)CC[C@]4(C)[C@H]3CC[C@@]21C` [Megestrol Acetate], -13.7.
Consider `CC(=O)S[C@@H]1CC2=CC(=O)CC[C@]2(C)[C@H]2CC[C@@]3(C)[C@@H](CC[C@@]34CCC(=O)O4)[C@H]12` [Spironolactone], for which the 1-h baseline activity was -0.875.
Turning to `COc1ccccc1OCCNCC(O)COc1cccc2[nH]c3ccccc3c12` (stereo not given) [Carvedilol], the 1-h baseline activity was -12.4.
As for `N#Cc1ccc(C(c2ccc(C#N)cc2)n2cncn2)cc1` [Letrozole], the 1-h baseline activity was -4.77.
`COc1cc2nc(N3CCN(C(=O)C4COc5ccccc5O4)CC3)nc(N)c2cc1OC` (stereo not given) [Doxazosin mesylate]: the 1-h baseline activity was -6.93.
With `COc1cc(Nc2c(C#N)cnc3cc(OCCCN4CCN(C)CC4)c(OC)cc23)c(Cl)cc1Cl` [Bosutinib] the figure was -17.1.
As for `CCOc1nc2cccc(C(=O)O)c2n1Cc1ccc(-c2ccccc2-c2nnn[nH]2)cc1` [Candesartan], the 1-h baseline activity was determined as 2.98.
In the case of `O=C(O)CCCc1ccccc1` [Sodium 4-Phenylbutyrate], the 1-h baseline activity was 0.969.
The result for `CCCCCCCCc1ccc(CCC(N)(CO)CO)cc1` reads -21.1; that for `O=C(O[C@@H]1C[C@@H]2C[C@H]3C[C@H](C1)N2CC3=O)c1c[nH]c2ccccc12` [Dolasetron mesylate], -3.58.
In the case of `CCC(C)(C)C(=O)O[C@H]1C[C@@H](C)C=C2C=C[C@H](C)[C@H](CC[C@@H]3C[C@@H](O)CC(=O)O3)[C@H]21` [Simvastatin], the 1-h baseline activity was 6.15.
With `C#C[C@]1(O)CC[C@H]2[C@@H]3CCC4=CC(=O)CC[C@@H]4[C@H]3CC[C@@]21CC` [Levonorgestrel] the figure was -8.79; with `CCCCc1nc(Cl)c(CO)n1Cc1ccc(-c2ccccc2-c2nnn[nH]2)cc1` [Losartan potassium], 10.3.
Consider `Cc1ccc(-c2cc(C(F)(F)F)nn2-c2ccc(S(N)(=O)=O)cc2)cc1` [Celecoxib], for which the 1-h baseline activity was -5.62.
With `COc1ccc([C@@H]2Sc3ccccc3N(CCN(C)C)C(=O)[C@@H]2OC(C)=O)cc1` [Diltiazem hydrochloride] the figure was -4.8.
For the compound `CN1CCC[C@@H]1Cc1c[nH]c2ccc(CCS(=O)(=O)c3ccccc3)cc12` [Eletriptan hydrobromide], the 1-h baseline activity amounted to 2.42.
With `CCC(=O)O[C@]1(C(=O)SCF)[C@H](C)C[C@H]2[C@@H]3C[C@H](F)C4=CC(=O)C=C[C@]4(C)[C@@]3(F)[C@@H](O)C[C@@]21C` [Fluticasone propionate], the 1-h baseline activity was 6.52.

The record behind these values is the supplement of paper PMC9950053.
